# This is one part of a sample in which the strongest signals are shown more often than they occur.
# B1: Pwp2 (Candida glabrata) (protein)
# chain: MGSSHHHHHHSSGLVPRGSHMASKNPVELNNVCTFPNDYGRIPGFTVLVGRLGLLISASDYKELLRYPGAFLIATQDTMTTSPNFELTGFPFFTGLYGLTVFPLDLLVELRGYFVPPNSGQYTFTLSDSDDAAIIFLGNPSAFPCGDLQNWPKPSEEDITVTDHLFPSRTLYLIEGVAYPMRIAYYNGIGAGRLNAAFIDPSGTRHTNWEGYIWQYDPCSTCTYS
# Legend:
# Assay in all cases: glycan array binding signal (z-score within array); higher = stronger binding
# Settings in all cases: glycan notation: IUPAC condensed, linker removed
# [1] = biological target: Fuc(a1-2)Gal(b1-3)GlcNAc(b1-3)[Gal(b1-4)GlcNAc(b1-6)]Gal(b1-4)Glc
# Outline: (§1)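 Columns mapping to the same glycan were averaged after glycan names were converted to IUPAC-condensed notation. The data come from 3228 arrays in the Consortium for Functional Glycomics database, limited to those with an available protein sequence. Binding is reported as a within-array Z-score averaged across arrays of one protein sequence and across linkers.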
# [2] = biological target: Fuc(a1-2)Gal(b1-3)[Fuc(a1-4)]GlcNAc
# Outline: as §1
# [3] = biological target: Fuc(a1-2)Gal(b1-3)[Fuc(a1-4)]GlcNAc(b1-2)Man(a1-3)[Fuc(a1-2)Gal(b1-3)[Fuc(a1-4)]GlcNAc(b1-2)Man(a1-6)]Man(b1-4)GlcNAc(b1-4)[Fuc(a1-6)]GlcNAc(b1-4)[Fuc(a1-6)]GlcNAc
# Outline: as §1
# [4] = biological target: Fuc(a1-2)Gal(b1-4)GlcNAc(b1-3)[Fuc(a1-3)[Gal(b1-4)]GlcNAc(b1-6)]Gal(b1-4)Glc
# Outline: as §1
# [5] = biological target: Fuc(a1-2)Gal(b1-4)[Fuc(a1-3)]GlcNAc(b1-3)Gal(b1-4)[Fuc(a1-3)]GlcNAc(b1-3)Gal(b1-4)[Fuc(a1-3)]GlcNAc
# Outline: as §1
# [6] = biological target: Fuc(a1-2)[Gal(a1-3)]Gal(b1-4)GlcNAc(b1-3)GalNAc
# Outline: as §1
# [7] = biological target: Fuc(a1-3)[Gal(b1-4)]GlcNAc(b1-2)Man(a1-3)[Fuc(a1-3)[Gal(b1-4)]GlcNAc(b1-2)Man(a1-6)]Man(b1-4)GlcNAc(b1-4)GlcNAc
# Outline: as §1
# [8] = biological target: Gal(a1-3)Gal(b1-3)GlcNAc(b1-2)Man
# Outline: as §1
# [9] = biological target: Gal(a1-3)Gal(b1-3)GlcNAc(b1-6)GalNAc
# Outline: as §1
# [10] = biological target: Gal(a1-3)Gal(b1-4)GlcNAc(b1-6)GalNAc
# Outline: as §1
# [11] = biological target: Gal(b1-4)GlcNAc
# Outline: as §1
# [12] = biological target: Gal(b1-4)GlcNAc(b1-2)[Gal(b1-4)GlcNAc(b1-4)]Man(a1-3)[GlcNAc(b1-4)][Gal(b1-4)GlcNAc(b1-2)[Gal(b1-4)GlcNAc(b1-6)]Man(a1-6)]Man(b1-4)GlcNAc(b1-4)GlcNAc
# Outline: as §1
# [13] = biological target: Gal(b1-4)GlcNAc(b1-2)[Gal(b1-4)GlcNAc(b1-6)]Man(a1-6)[GlcNAc(b1-4)][Gal(b1-4)GlcNAc(b1-2)Man(a1-3)]Man(b1-4)GlcNAc(b1-4)GlcNAc
# Outline: as §1
# [14] = biological target: Gal(b1-4)GlcNAc(b1-3)Gal(b1-4)GlcNAc(b1-3)Gal(b1-4)GlcNAc(b1-3)Gal(b1-4)GlcNAc(b1-2)Man(a1-3)[Gal(b1-4)GlcNAc(b1-3)Gal(b1-4)GlcNAc(b1-3)Gal(b1-4)GlcNAc(b1-3)Gal(b1-4)GlcNAc(b1-2)Man(a1-6)]Man(b1-4)GlcNAc(b1-4)[Fuc(a1-6)]GlcNAc
# Outline: as §1
# [15] = biological target: Gal(b1-4)GlcNAc(b1-3)Gal(b1-4)GlcNAc(b1-3)Gal(b1-4)GlcNAc(b1-3)Gal(b1-4)GlcNAc(b1-3)Gal(b1-4)GlcNAc(b1-2)Man(a1-3)[Gal(b1-4)GlcNAc(b1-3)Gal(b1-4)GlcNAc(b1-3)Gal(b1-4)GlcNAc(b1-3)Gal(b1-4)GlcNAc(b1-3)Gal(b1-4)GlcNAc(b1-2)Man(a1-6)]Man(b1-4)GlcNAc(b1-4)[Fuc(a1-6)]GlcNAc
# Outline: as §1
# [16] = biological target: Gal(b1-4)GlcNAc(b1-3)GalNAc
# Outline: as §1
# [17] = biological target: Gal(b1-4)GlcNAc(b1-6)[Gal(b1-3)]GalNAc
# Outline: as §1
# [18] = biological target: Gal3S(b1-4)Glc
# Outline: as §1
# [19] = biological target: Gal6S(b1-4)Glc6S
# Outline: as §1
# [20] = biological target: GalNAc(b1-4)GlcNAc6S
# Outline: as §1
# [21] = biological target: GlcA(b1-6)Gal
# Outline: as §1
# [22] = biological target: GlcNAc(a1-4)Gal(b1-4)GlcNAc(b1-3)Gal(b1-4)Glc
# Outline: as §1
# [23] = biological target: GlcNAc(a1-4)Gal(b1-4)GlcNAc(b1-3)Gal(b1-4)GlcNAc(b1-3)Gal(b1-4)GlcNAc
# Outline: as §1
# [24] = biological target: GlcNAc(b1-3)Gal(b1-4)GlcNAc(b1-2)[GlcNAc(b1-3)Gal(b1-4)GlcNAc(b1-6)]Man(a1-6)[GlcNAc(b1-3)Gal(b1-4)GlcNAc(b1-2)Man(a1-3)]Man(b1-4)GlcNAc(b1-4)GlcNAc
# Outline: as §1
# [25] = biological target: GlcNAc(b1-3)Gal(b1-4)GlcNAc(b1-3)Gal(b1-4)GlcNAc(b1-3)Gal(b1-4)GlcNAc(b1-2)[GlcNAc(b1-3)Gal(b1-4)GlcNAc(b1-3)Gal(b1-4)GlcNAc(b1-3)Gal(b1-4)GlcNAc(b1-6)]Man(a1-6)[GlcNAc(b1-3)Gal(b1-4)GlcNAc(b1-3)Gal(b1-4)GlcNAc(b1-3)Gal(b1-4)GlcNAc(b1-2)Man(a1-3)]Man(b1-4)GlcNAc(b1-4)[Fuc(a1-6)]GlcNAc
# Outline: as §1
# [26] = biological target: GlcNAc(b1-3)Gal(b1-4)GlcNAc(b1-3)Gal(b1-4)GlcNAc(b1-3)Gal(b1-4)GlcNAc(b1-3)Gal(b1-4)GlcNAc(b1-2)Man(a1-3)[GlcNAc(b1-3)Gal(b1-4)GlcNAc(b1-3)Gal(b1-4)GlcNAc(b1-3)Gal(b1-4)GlcNAc(b1-3)Gal(b1-4)GlcNAc(b1-2)Man(a1-6)]Man(b1-4)GlcNAc(b1-4)GlcNAc
# Outline: as §1
# [27] = biological target: GlcNAc(b1-3)[GlcNAc(b1-6)]Gal(b1-4)GlcNAc
# Outline: as §1
# [28] = biological target: GlcNAc(b1-4)Gal(b1-4)GlcNAc
# Outline: as §1
binder,measurement,setting,value
B1,glycan array binding signal (z-score),[1],-0.594
same,glycan array binding signal (z-score),[2],-0.451
same,glycan array binding signal (z-score),[3],6.32
same,glycan array binding signal (z-score),[4],0.384
same,glycan array binding signal (z-score),[5],-0.086
same,glycan array binding signal (z-score),[6],-0.603
same,glycan array binding signal (z-score),[7],2.54
same,glycan array binding signal (z-score),[8],-0.046
same,glycan array binding signal (z-score),[9],-0.526
same,glycan array binding signal (z-score),[10],-0.281
same,glycan array binding signal (z-score),[11],-0.286
same,glycan array binding signal (z-score),[12],-0.248
same,glycan array binding signal (z-score),[13],-0.569
same,glycan array binding signal (z-score),[14],3.91
same,glycan array binding signal (z-score),[15],1.62
same,glycan array binding signal (z-score),[16],-0.473
same,glycan array binding signal (z-score),[17],1.6
same,glycan array binding signal (z-score),[18],-0.429
same,glycan array binding signal (z-score),[19],-0.419
same,glycan array binding signal (z-score),[20],-0.448
same,glycan array binding signal (z-score),[21],-0.235
same,glycan array binding signal (z-score),[22],-0.466
same,glycan array binding signal (z-score),[23],-0.42
same,glycan array binding signal (z-score),[24],4.24
same,glycan array binding signal (z-score),[25],5.45
same,glycan array binding signal (z-score),[26],-0.549
same,glycan array binding signal (z-score),[27],-0.141
same,glycan array binding signal (z-score),[28],-0.446

# — the supplement of paper PMC8728848
